# Compound activity: PubChem, National Center for Advancing Translational Sciences (NCATS)
# Most compounds without a hit are left out; they make up all but 7.3% or so of the library.
# FMDV inh: foot and mouth disease virus antiviral activity; FMDV antiviral cell-based qHTS; Potency, µM (top dose mostly 57.9 µM), most hits filed as inhibitors; 410,000 tested, 1.2% active; calls by dose curve; tested in HEK293T cells; also: read-out not given here; nearly all actives have a fitted effect of over 45% in size
# Vaccinia mCherry: inhibitors of vaccinia virus infection (mCherry reporter signal) | Vaccinia virus mCherry reporter infection, fluorescence | Potency, µM (series often up to 36.5 µM), usual class: inhibitors | 310,000 tested, 0.63% active | AID 720579; calls by dose curve; tested in A549 cells; also: nearly all actives have a fitted effect of over 35% in size
# HCV inhibitor: blocks hepatitis C virus; Huh7.5.1 HCVcc-Cre infection, luciferase reporter, 44 h; AID 651820; 340,000 tested, 3.4% active; Potency, µM (series often up to 41.8 µM), usual class: inhibitors; active = well fitted inhibition curve with a large enough effect; inconclusive = small, poorly fitted or top-dose-only effect, or another doubt; inactive = no such curve, though single readings can be large or run the other way
#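 Cells seeded at 1,000/well and cultured 4 h, then compounds added followed by HCVcc-Cre virus (~0.5 moi). After 44 h further culture, luciferase substrate was added, plates held 15 min at room temperature, and luminescence read for 15 sec.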
# Vaccinia Venus: vaccinia inhibition (Venus reporter). Potency, µM (titrated, usually from 36.5 µM), actives largely listed as inhibitors. 330,000 tested, 0.46% active. Vaccinia virus Venus reporter expression, fluorescence; calls by dose curve; tested in A549 cells; also: nearly all actives have a fitted effect of over 30% in size
# HCMV antiviral: blocks human cytomegalovirus replication | HFF cells, HCMV-luciferase reporter, 72 h; active compounds read low | activity change, negative = inhibition, % at 57.5 µM | 410,000 tested, 4.5% active | AID 1259415; in the data active = activity change below about -60%; inconclusive = no clear call, values can overlap the other calls; inactive = above about -39%
#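 Inhibition of viral replication was scored as loss of reporter luminescence in HFFs infected with HCMV-luciferase (MOI 1 PFU/cell) for 72 h; compounds tested at 2 doses, normalized to buffer and Salinomycin controls.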
# Hits are given with their value; - = inactive; ? = inconclusive; . = no result shown; + = active, no number; [ ] = another dose, or the depositor's remark.
SMILES,FMDV inh,Vaccinia mCherry,HCV inhibitor,Vaccinia Venus,HCMV antiviral
Cc1cc(C)c2sc(N(CCN(C)C)C(=O)c3ccc4ccccc4c3)nc2c1,-,.,?,.,+
COc1ccc(-c2oc3ccccc3c(=O)c2O)cc1OC,-,-,.,-,.
CCN(CCCNS(=O)(=O)c1cc(-c2cc(C)no2)ccc1C)Cc1ccccc1,-,.,13µM,.,?
Cc1ccc(CS(=O)(=O)c2ccc(C(=O)N3CCN(c4ccccn4)CC3)cc2[N+](=O)[O-])cc1,16µM,-,?,-,-91
Cc1ccc(S(=O)(=O)N2CCCOC2CNC(=O)C(=O)NCCc2c[nH]c3ccccc23)cc1 (configuration not stated),-,?,?,?,-63.6
O=C(NNc1nc2ccccc2s1)c1ccc(F)cc1,-,-,-,-,-
CN(c1ccccc1)S(=O)(=O)c1cccc(NC(=O)Cn2cnc3ccccc3c2=O)c1,?,.,2.8µM,?,-
CSc1ncccc1C(=O)N1CCCC(N2CCN(c3ccccc3F)CC2)C1 (configuration not stated),-,.,?,.,-
Cc1ccc(NC(=O)CSc2nccn2C2CCCC2)cc1Cl,-,-,.,-,-
CN(C)c1ccc(/C=N/Nc2cccc(C(=O)O)c2)cc1,4µM,.,-,.,-
O=C(CC(c1ccccc1)c1ccco1)Nc1nccs1 (configuration not stated),-,-,-,-,-
O=C(N/N=C/c1ccc[nH]1)c1ccccc1[N+](=O)[O-],-,-,-,-,?
c1ccc(COc2ccc(Nc3ncnc4nc[nH]c34)cc2)cc1,-,7.08µM,-,-,-
Clc1ccc(-c2nc(NCCN3CCOCC3)c3ccccc3n2)cc1,-,.,?,.,-
CC(=O)c1c(C)[nH]c(C(=O)C(C)Sc2nnc(NC3CC3)s2)c1C (configuration not stated),?,-,10µM,-,-
CC(Nc1nc(-c2ccc(F)cc2)cs1)c1nc2cc(Cl)c(N3CCCCC3)cc2n1CCCO (configuration not stated),-,?,?,?,-65.4
CCOC(=O)c1c(NC(=S)N2CCN(C)CC2)sc2c1CCN(C(=O)OCC)C2,-,-,6.31µM,-,-98.8
C=CCNC(=S)/N=c1/ccccn1C,-,-,-,-,-98.2
O=C1c2cccc(NCCCNCCO)c2C(=O)c2cccc(NCCCNCCO)c21,-,?,?,?,-98
COc1ccccc1-c1nccc(N2CCN(C)CC2)n1,-,.,.,.,.
Cc1cccc2cc(C#N)c(NCCNC(=S)NCCCN3CCOCC3)nc12,.,-,11.2µM,-,-
O=C(NCc1ccco1)c1ccc2c(c1)N(Cc1ccc(Cl)cc1)C(=O)c1ccccc1S2,-,-,.,-,-
CCOc1cc(CNc2ccccc2)cc(Br)c1OCC(=O)NC(C)(C)C,.,?,13µM,?,-97
CC1(C(=O)NCc2ccc(C(F)(F)F)cc2)CCN1Cc1ccc(-c2ccccc2)o1 (configuration not stated),-,?,.,-,-
CC(=O)c1c(C)oc2c1C(=O)c1ccccc1C2=O,?,-,8.9µM,-,-72
SMILES,FMDV inh,Vaccinia mCherry,HCV inhibitor,Vaccinia Venus,HCMV antiviral
CCOc1ccc(N2C(=O)/C(=C/c3ccccc3)N=C2SC)cc1,-,.,-,.,-
Cc1ccc(S(=O)(=O)N(C)c2cc(S(=O)(=O)N3CCC(C)CC3)c(C)cc2C)cc1,?,.,10µM,-,?
O=S(=O)(c1ccccc1)N1CCC2(CC1)CN(c1ccccn1)C2,-,.,.,.,.
O=C(Nc1ccc2nc(SCC(=O)N3CCOCC3)sc2c1)c1cccc(Cl)c1,?,-,.,-,-
C/C(=N\Nc1cc(N2CCCCC2)nc(C)n1)c1ccc(Br)cc1,?,.,11µM,.,-67
COc1ccc(CN2CC[C@H]3C=CC[C@@H](C(=O)Nc4ccc(Cl)cc4Cl)[C@H]3C2=O)cc1OC,.,-,.,?,.
C=C(C)CCC(C)N1CCC(n2nccc2NC(=O)CCOc2ccccc2)CC1 (configuration not stated),-,-,-,-,-89.2
COc1cc(CN(C)CC2CCCN(CCc3cccc(C(F)(F)F)c3)C2)ccc1O (configuration not stated),-,-,13µM,-,-
CC(C)Cc1nn2cc(-c3cccc(Br)c3)nc2s1,-,-,.,-,-
Cc1ccccc1C(=O)NC1CCN(CC(=O)Nc2ccccc2)CC1,-,.,-,.,-90
CCN=C1SC(CC(=O)NCCc2ccc(OC)c(OC)c2)C(=O)N1CC (configuration not stated),-,-,-,?,-
CCOC(=O)N1CCN(C(=O)c2ccc3c(=O)n(Cc4ccc(Cl)cc4)c(=S)[nH]c3c2)CC1,?,?,-,-,-
Cc1cccc(NS(=O)(=O)c2ccc(Cl)c(C(=O)Nc3ccccc3C)c2)c1,-,-,.,-,-
Nc1nc(NCCc2ccccc2)c2[nH]cnc2n1,.,-,.,-,.
O=C(N/N=C/c1cccnc1)c1ccccc1,-,.,-,.,?
O=C(CSc1nnc2c(n1)[nH]c1ccccc12)NCc1ccccc1F,-,-,-,-,-
Cc1cccc(N2CCN(C(=O)c3ccc(CS(=O)c4cccc(Cl)c4)o3)CC2)c1C (configuration not stated),?,-,.,-,-87
CN(C)c1ccc(/C=N/Nc2nncc3ccccc23)cc1,7.9µM,-,-,-,-
Cc1sc(N)nc1-c1ccc(Oc2ccccc2)cc1,-,.,14.1µM,.,-
CC(C)(C)n1nnnc1C(c1ccc(C(F)(F)F)cc1)N(Cc1ccc(F)cc1)Cc1ccco1 (configuration not stated),?,.,-,?,-
CC(C)(C)S(=O)N1Cc2cc(C(=O)N3CCc4ccccc4C3)nc(-c3cccc(-c4ccncc4)c3)c2[C@H]1CCO (some centres not stated),-,-,.,-,-
CC(C)(C)C1CCC2(CC1)C(C#N)=C(SCC(=O)NC1CCCCC1)NC(=O)C2C#N (configuration not stated),.,?,-,-,-63
CCC1CN(CCNC(=O)c2cn3cc(C)ccc3n2)Cc2cc(OC)ccc2O1 (configuration not stated),-,-,.,-,.
CC(=O)OC1CC2C(C)(C)C=CC(=O)[C@@]2(C)C2CC[C@@]3(C)C(c4ccoc4)OC(=O)C4OC43[C@]12C (some centres not stated),-,-,.,-,.
CN(CCc1ccccc1)C(c1cc2ccccc2o1)c1nnnn1C(C)(C)C (configuration not stated),-,-,.,-,-
Cn1c(N)c(C(=O)COC(=O)Cc2ccc(Cl)cc2)c(=O)n(C)c1=O,-,-,-,-,-
CCc1ccc(NC(=O)CCn2c(=O)c3cccn3c3ccccc32)cc1,-,-,11µM,-,-
Cc1c(C#N)c(N)nc2c3c(sc12)NC(=O)CC3c1ccc(Cl)cc1 (configuration not stated),22µM,?,22µM,?,-81
N#C/C(=C(/O)c1ccc([N+](=O)[O-])o1)c1nc2ccccc2[nH]1,-,.,-,.,-74.5
O=C(C#Cc1ccccc1)c1ccccc1,?,?,.,?,-84.0
